The panel holds about 83,000 compounds, 20% with a hit somewhere; the sample as a whole holds those more often.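 In brief: 96-well plates, 48 h treatment, single concentration, percent growth endpoint.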 A number with no mark means an inactive call. The source made the active and inactive calls. How the source made its calls: active means growth percent below 10; inactive means the rest.

What all share (test): NCI-60 one-dose screen, 48 h (100 = growth as untreated, 0 = no growth, -100 = all killed)
Holding throughout (conditions): 10 µM unless noted

Assay [1] has as its system NCI-H23 lung.
Assay [2] concerns NCI-H226 lung.
Assay [3] has as its system NCI-H322M lung.
The test system of assay [4] is HOP-62 NSCLC.
Assay [5] deals with NCI-H460 lung.
The test system of assay [6] is HOP-92 NSCLC.
Assay [7] has as its system NCI-H522 lung.
The test system of assay [8] is A549/ATCC NSCLC.
Assay [9] relates to 786-0 renal.
Assay [10] relates to COLO 205 colon.
The test system of assay [11] is DU-145 prostate.
Assay [12] concerns K-562 leukemia.
Assay [13] concerns MALME-3M melanoma.
Assay [14] has as its system MDA-MB-231 breast.
Assay [15] has as its system RXF 393 renal.
Assay [16] relates to SF-268 CNS.
The subject of assay [17] is SF-295 CNS.
For assay [18], the system named is SF-539 CNS.
Assay [19] concerns UACC-257 melanoma.
Assay [20] deals with M14 melanoma.

As to `NC(=S)N/N=C(/c1ccccc1)c1ccccc1N`, the growth in assay [1] was 94.9%; in assay [2] it was 82.2%; in assay [3] it was 91.8%; in assay [4] it was 98.5%; in assay [5], 102%; in assay [6] it was 102%. In addition, the growth in assay [7] is 88.9%; in assay [8] it was 87.3%; in assay [9], 101%; in assay [10] it was 108%; in assay [11], 94.2%; in assay [12], 45.5%. Further, the growth in assay [13] is 93.7%; in assay [14] it was 85.8%; in assay [15], 105%; in assay [16], 92.9%; in assay [17], 82.5%; in assay [18] it was 99.6%. Also, the growth in assay [19] was 54%.
In the case of `COc1cccc(-c2nc3occn3c2-c2ccnc(NCCCNS(=O)(=O)c3cccc(F)c3)n2)c1`, the growth in [1] was 89.7%; in assay [2] it was 62.2%; in assay [3], 107%; in [4], 108%; in [5] it was 82.6%; in assay [6], 91.9%. Also, the growth is 74.9% in [7]; 97.4% in assay [8]; 103% in assay [9]; 45.5% in assay [10]; 93.8% in [11]; 69% in assay [12]. For the same compound, the growth in assay [13] was 70.2%; in assay [14] it was 104%; in assay [15], 99.2%; in [16] it was 87%; in assay [17], 94.8%; in [18], 106%. The growth in assay [19] is 83.8%.
For `O=C(N=Nc1c(O)[nH]c2ccc(F)cc12)c1cc2ccccc2[nH]1`, the growth in assay [1] was 97.4%; in assay [2], 94.6%; in assay [3] it was 94.4%; in assay [4], 94.5%; in assay [5], 100%; in assay [6] it was 96.4%. Besides, the growth in [7] is 77.8%; in assay [8], 91.3%; in [9], 97.3%; in assay [10] it was 117%; in assay [11], 95.9%; in assay [12], 91.7%. For the same compound, the growth was 99.8% in assay [13]; 95.1% in assay [14]; 104% in assay [15]; 88.3% in assay [16]; 100% in assay [17]; 99.8% in assay [18]. The growth in assay [19] is 106%; in assay [20], 94.9%.
`Cc1[nH]n(-c2cccc(Cl)c2)c(=O)c1/C=C1\C=Nc2ccc(Br)cc21`: the growth in assay [1] was 31.7%; in assay [2], 69.1%; in [3] it was 54.9%; in assay [4], -16.4% (active); in assay [5] it was -72.9% (active); in assay [6], -16.9% (active). The growth in assay [7] is 29.2%; in [8], -8.71% (active); in [9], -4.37% (active); in [10], 7.07% (active); in assay [11], 36.2%; in [12] it was 64%. Also, the growth in [13] is 12.6%; in assay [14] it was 17.4%; in assay [15], -44.4% (active); in assay [16] it was 51.1%; in [17], 31.3%; in assay [18], 42.2%. In addition, the growth in assay [19] is 75.1%.
In the case of `N#CSCC1CC(O)(c2ccccc2)C(c2ccccc2)C(c2ccc(F)cc2)O1` (configuration not stated), the growth in [1] was 7.22% (active); in [2], 63.1%; in assay [3] it was 60.4%; in [4], 60.3%; in assay [5] it was 25.2%; in assay [6], 1.42% (active). Besides, the growth in assay [7] is 25.2%; in assay [8] it was 63.1%; in assay [9] it was 3.08% (active); in assay [10] it was 22.1%; in assay [11], -4.17% (active); in assay [12] it was 12.6%. The growth was -10.9% (active) in assay [13]; -4.68% (active) in [14]; 25.9% in assay [15]; 29.9% in [16]; 52.9% in assay [17]; 40.5% in assay [18]. Further, the growth is 60.1% in assay [19] and -2.19% (active) in assay [20].
Turning to `CCCCOc1ccc(/C=N/Nc2cc(C)nc3ccc(Cl)cc23)cc1`, the growth in assay [1] is 60%; in assay [2], 88.9%; in assay [3], 51.6%; in [4] it was 27.1%; in assay [5] it was -62.8% (active); in [6] it was 68.7%. Also, the growth in assay [7] was -25.4% (active); in assay [8], 10.1%; in [9] it was -80.9% (active); in [10] it was -66.6% (active); in assay [11], 3.96% (active); in assay [12] it was -21.7% (active). Further, the growth in assay [13] is -77% (active); in assay [14], -49.5% (active); in assay [15], -84.2% (active); in [16] it was 64.9%; in [17] it was -83.6% (active); in assay [18], -80.5% (active). For the same compound, the growth in assay [19] is 84.1%; in [20] it was -25.2% (active).
For the compound `COc1ccc2c(Nc3ccc(NS(C)(=O)=O)cc3)c3ccccc3nc2c1`, the growth in assay [1] was -18.6% (active); in assay [2], -27.1% (active); in [3] it was 9.34% (active); in assay [4], -0.998% (active); in assay [5] it was -21.8% (active); in assay [6], -16.6% (active). Besides, the growth was -58.6% (active) in [7]; -71.2% (active) in assay [8]; 18.4% in assay [9]; -74.1% (active) in assay [10]; 8.86% (active) in assay [11]; 6.83% (active) in assay [12]. Further, the growth in [13] was -50.7% (active); in [14] it was 3.5% (active); in [15] it was -73.9% (active); in assay [16], -2.84% (active); in assay [17], -27.9% (active); in assay [18], -0.512% (active). In addition, the growth was -78% (active) in assay [19] and -53.6% (active) in assay [20].

(Values after PubChem BioAssay (NCI).)
